From PubChem BioAssay AID1159606 (Sanford-Burnham Center for Chemical Genomics, 2016)
About 7,300 (2%) of roughly 360,000 compounds were called active. Rule as the data show it: active = inhibition above about 50%; inactive = the rest. Many of the other results were omitted from the sample, so actives are more common in it than they were.

Assay: inhibitors of TWEAK-Fn14 signaling, primary screen, luciferase reporter cells, uHTS (AID 1159606)
Details: TWEAK-stimulated Fn14 reporter cells, luciferase luminescence, 8 h; at 10 µM; hits give high values

Compound | inhibition
Cc1cccc(NC(=O)Cn2cc(C(=O)c3ccco3)c3ccccc32)c1 | -6.45% (inactive)
COc1cccc2c(O)cc(=O)n(C)c12 | 15.4% (inactive)
COc1cccc2c1C(=O)c1c(O)c3c(c(O)c1C2=O)CC(O)(C(C)=NNC(=O)c1ccc(Cl)c(Cl)c1)CC3OC1CC(N)C(O)C(C)O1 (centres undefined) | 100% (active)
Cc1ccc(C)c(S(=O)(=O)N(C)c2ccc(OC(=O)C3CCN(C(=O)c4ccc(F)cc4)CC3)cc2)c1 | -10.5% (inactive)
CCc1c(C)nc(SCC(=O)NC2CCCC2)[nH]c1=O | 15.7% (inactive)
COC(=O)c1ccc2nc(-c3cccc(Br)c3)c(Cc3ccccc3C(F)(F)F)n2c1 | -11.5% (inactive)
O=[N+]([O-])c1ccc(F)cc1Oc1nc(-c2cccnc2)nc2ccccc12 | 55.1% (active)
O=C(Nc1ccc(Cl)cn1)c1cnn2cccnc12 | 5.94% (inactive)
Cc1ccc(N(CC(=O)NC2CCCCC2)C(=O)CCCC(=O)Nc2ccccn2)c(C)c1 | -5.23% (inactive)
O=C(NCc1ccccc1)C(=O)NCC1OCCN1S(=O)(=O)c1ccc(Br)cc1 (centres undefined) | -2.34% (inactive)
Cc1ccc(C)c(NC(=O)CSc2nc3c(oc4ccccc43)c(=O)n2-c2ccccc2)c1 | 25.1% (inactive)
O=C(Nc1ccc(Cl)cc1)Nc1ccc(C(=O)N2CCOCC2)cc1 | 79% (active)
CCOC(=O)[C@]12CCCC=C1N(Cc1ccc(Cl)cc1Cl)C(=O)[C@H](CC(=O)N1CCCCC1)C2 | 7.58% (inactive)
CC1CN(C(=S)SCC(=O)c2ccccc2)CC(C)O1 (centres undefined) | 3.23% (inactive)
O=C1c2ccccc2C(Nc2ccc3c(c2)OCCO3)N1Cc1ccco1 (centres undefined) | 70.9% (active)
CCCCNC(=O)CSc1nc2ccc(NC(=O)CSc3nnc(N)s3)cc2s1 | 23.8% (inactive)
CC(C)(C)Oc1ccccc1Nc1nc(NCCO)nc(N2CCCC2)n1 | -8.68% (inactive)
CSc1nnc(CNC(=O)c2ccccc2)n1-c1ccc(F)cc1 | 23.6% (inactive)
COc1cc(C)c(CN2CCN(C(=O)CCC(=O)c3ccc(C)s3)CC2)cc1OC | 11.6% (inactive)
COc1ccccc1C(=O)c1ccccc1C(=O)c1ccccc1 | 9.79% (inactive)
O=C(OCC(=O)N1CCOCC1)c1ccc(N2CCOCC2)c([N+](=O)[O-])c1 | -16.3% (inactive)
O=C(c1ccc2c(c1)C(=O)N(c1ccc(Cl)cc1)C2=O)N1CCN(c2ccccn2)CC1 | -12.4% (inactive)
O=C(O)c1cc(S(=O)(=O)N(Cc2ccccc2)c2cccc(C(F)(F)F)c2)ccc1Cl | 9.03% (inactive)

Compound | inhibition
N#CCC(=O)Nc1ccc(C(=O)OCC(=O)Nc2sc3c(c2C#N)CCCC3)cc1 | -31.7% (inactive)
CC(C)Oc1ccc(CCc2n[nH]c(=S)n2Cc2ccccc2)cc1 | -6.3% (inactive)
Nc1ccccc1/C=N\N=C/c1ccccc1N | -29.4% (inactive)
CCCCCc1ccc(-c2ccc(OCC)cc2)nc1 | -9.17% (inactive)
Clc1ccccc1Nc1nc(NCc2cccs2)nc2ccsc12 | 12.1% (inactive)
COc1ccc(C(=O)NCC[N+](C)(C)C)cc1 | 7.64% (inactive)
COc1ccc(/C(N)=N/OC(=O)Cc2ccccc2)cc1 | -44.1% (inactive)
CC(C)c1ccc(/C=C2\NC(=O)NC2=O)cc1 | 18.4% (inactive)
Cc1noc(C)c1S(=O)(=O)N1CCCC(C(=O)Nc2nccs2)C1 (centres undefined) | 4.3% (inactive)
CC(C)=CCN1CCN(Cc2ccc(Oc3ncccn3)cc2)CC1CCO (centres undefined) | 14.3% (inactive)
CCOc1ccc(NC(=O)CN(C)CC(=O)Nc2cccc(Cl)c2C)cc1OCC | 5.07% (inactive)
CCOC(=O)C1=C(CSc2nccn2C)NC(=O)NC1c1ccc(OC)cc1 (centres undefined) | -0.26% (inactive)
CC(=O)Nc1ccc(NS(=O)(=O)c2ccc3c(c2)NC(=O)CC(=O)N3)cc1 | 10.3% (inactive)
O=C(Nc1ccc2c(c1)OCCO2)c1ccc(Cl)c(S(=O)(=O)N2CCCCC2)c1 | 56.7% (active)
CC(=O)N1CCN(S(=O)(=O)c2cccc(C(=O)NC3CCC(C)CC3)c2)CC1 (centres undefined) | 3.88% (inactive)
COc1cccc(C(=O)OCC(=O)c2[nH]c(C)c(C(C)=O)c2C)c1 | -4.4% (inactive)
Cc1nn(-c2ccccc2)c(C)c1/C=C/C(=O)OC(C)C(N)=O (centres undefined) | -4.83% (inactive)
CCOC(=O)c1c(-c2ccccc2)oc2cc(Br)c(O)c(C=O)c12 | 97.5% (active)
O=c1c2ccccc2ncn1/N=C/c1ccccc1 | 62.7% (active)
COc1ccc(Oc2cn[nH]c2-c2ccc(OC)cc2O)cc1 | -3.87% (inactive)
CC(C)Cn1c(SCC(=O)Nc2ccc(Cl)cc2F)nc(O)cc1=O | 0.05% (inactive)
Cn1c(=O)oc2cc(S(=O)(=O)N3CCC(C(=O)Nc4ccc(OC(F)(F)F)cc4)CC3)ccc21 | -4.22% (inactive)
CCc1ccccc1OCC(=O)Nc1ccc2c(c1)OCCO2 | -1.57% (inactive)

Compound | inhibition
Cc1nn(-c2ccccc2)c(C)c1NC(=O)COc1ccc(Cl)cc1Cl | 86.4% (active)
Cc1cc(Cl)c(S(=O)(=O)N(C)C)cc1OCC(N)=O | 12.6% (inactive)
COc1ccc(CCNC(=O)COC(=O)Cc2cc(OC)c(OC)c(OC)c2)cc1 | -9.86% (inactive)
Cc1nn(-c2ccccc2)c(C)c1NC(=O)COC(=O)c1cc(Cl)ccc1O | 1.71% (inactive)
CC(=O)c1c(C)n([O-])c2ccccc2[n+]1=O | -13.5% (inactive)
COc1ccccc1C(=O)NC(=S)Nc1ccccc1N1CCCCC1 | 53.6% (active)
CCc1ccccc1NC(=O)/C(=C/c1ccccc1)c1ccccc1 | -19.8% (inactive)
COC(=O)c1c(C)[nH]c(C(=O)/C=C/c2ccc(Cl)cc2)c1C | -23.7% (inactive)
O=C(Nc1ccc(Cl)cn1)c1ccc2c(c1)OCCO2 | 66.8% (active)
CCOC(=O)C1(CC2CCCCO2)CCN(Cc2nc(-c3cccs3)oc2C)CC1 (centres undefined) | -0.53% (inactive)
COC(=O)C1=C(C(=O)OC)[C@@H]2N(C)c3ccccc3[C@@]23C[C@@H](C(=O)OC)N(C(C)=O)C3=N1 | -3.56% (inactive)
CCn1c(SCC(=O)Nc2cc(C)c(Cl)cc2OC)nnc1-c1ccco1 | -18.4% (inactive)
Cc1ccc(S(=O)(=O)CCC(=O)Nc2nnc(CC(C)C)s2)cc1 | -1.46% (inactive)
CSc1ncccc1C(=O)Nc1nc2ccc(F)cc2s1 | 76.2% (active)
Cc1ccc(C)c(NC(=O)CN(C)C(=O)c2ccc3ncsc3c2)c1 | 1.46% (inactive)
O=C(CSc1ccccc1F)NC1CCS(=O)(=O)C1 (centres undefined) | 2.35% (inactive)
O=C1OC(/C=C/c2ccccc2)=NC/1=C/c1ccco1 | 51% (active)
C[C@H](CO)N1C[C@H](C)[C@@H](CN(C)Cc2ccc3c(c2)OCO3)OCc2cnnn2CCCC1=O | -16.3% (inactive)
CC(C)(C)OC(=O)N/N=C/c1ccc(C(=O)O)cc1 | -4.99% (inactive)
Cc1cccc(N2C(=O)c3ccc(C(=O)Nc4cccc(C(=O)O)c4)cc3C2=O)c1 | 8.83% (inactive)
Cc1ccc(Sc2cc(C(=O)c3ccccc3C(=O)O)ccc2[N+](=O)[O-])cc1 | -6.54% (inactive)
O=C(NCCOc1ccccc1)c1ccccc1F | 30.7% (inactive)
O=C(Nc1cccc(S(=O)(=O)Nc2ccc(Cl)cc2)c1)c1ccc2c(c1)OCCO2 | 78.2% (active)

Compound | inhibition
Cc1ccc(NC(=O)c2ccco2)cc1 | -27.8% (inactive)
CN1CCN(c2ccc3c(c2)OC[C@H](Cc2ccccc2)NS3(=O)=O)CC1 | -3.51% (inactive)
CC1CN(C(=O)CN2C(=O)NC(C)(c3ccccc3)C2=O)CC(C)O1 (centres undefined) | 0.1% (inactive)
Cc1cccc(CCNC(=O)Cn2ncc3c([nH]c4ccc(C)cc43)c2=O)c1 | -15.4% (inactive)
CNC(=O)NCCN1CCCC1=O | -16.3% (inactive)
CC1(C(=O)NS(=O)(=O)c2cccs2)CCN1C(=O)Cc1ccc(-c2ccccc2)cc1 (centres undefined) | 6.14% (inactive)
O=C(CCN1CCc2ccccc2C(O)(c2ccccc2)C1)c1ccc2c(c1)OCCO2 (centres undefined) | 60.1% (active)
O=C(O)C(=Cc1ccc([N+](=O)[O-])cc1)CCc1ccccc1 | -10.9% (inactive)
COCCN(C(=O)C(C)C)c1nnc(-c2ccc(C(C)(C)C)cc2)s1 | -18% (inactive)
Cc1ccc(Nc2nc(CSc3nnc(-c4ccncc4)n3-c3ccccc3C)cs2)cc1 | 74.3% (active)
CC1CN/C(=C\C(=O)c2ccc(Br)cc2)C(=O)N1 (centres undefined) | 62.2% (active)
CNS(=O)(=O)c1ccc(NC(=O)C2CC(=O)N(c3ccc(Cl)cc3)C2)cc1 (centres undefined) | 14.4% (inactive)
O=C(CN1C(=O)CSC1=O)N1CCCC(Nc2ccc(F)cc2)C1 (centres undefined) | 89.2% (active)
O=C(Nc1ccn(Cc2ccccc2)n1)c1n[nH]c([N+](=O)[O-])c1Cl | 73.8% (active)
CCCCCCN1CCN(C2CN(Cc3cn(Cc4ccc(F)cc4)nn3)S(=O)(=O)C2)CC1 (centres undefined) | 8.31% (inactive)
Cc1ccc(-n2c(SCC(=O)N3c4ccccc4Sc4ccccc43)nnc2-c2ccncc2)cc1 | 20.4% (inactive)
Cc1nc2ccc(NC(=O)N3CCC(c4ccccc4)C3)cc2nc1C (centres undefined) | 0.79% (inactive)
Cc1cc2nc(-c3ccc(F)cc3)c(Cc3ccsc3)n2c(C)c1Br | 0.39% (inactive)
O=C(CN1CCN(c2ccccc2F)CC1)c1ccc2c(c1)OCO2 | -7.75% (inactive)
Oc1cc(O)c2c(c1)OC(c1ccc(O)c(O)c1)C(O)C2 (centres undefined) | -8.69% (inactive)
